Screening data: PubChem BioAssay, National Center for Advancing Translational Sciences (NCATS)
Compounds with a hit are over-represented: about 7% of the library has one in this group of screens.
PLK1 PBD block: PLK1 (human) polo-box domain binding inhibition. P53350. Plk1 PBD binding of FITC phosphopeptide, fluorescence polarization. Potency, µM, inactives show max response, negative = inhibition, usual class: inhibitors. 360,000 tested, 2.8% active; note: potency is the fitted concentration of half-maximal effect; series mostly up to about 57 µM; % is set by controls: 0 for no effect and ±100 for the full control effect; nearly all actives have a fitted effect of over 65% in size
JMJD2A Tudor: inhibitors of human JMJD2A Tudor domain | O75164 | AlphaScreen JMJD2A-Tudor / H3K4me3 peptide binding | Potency, µM (doses to about 114 µM), inactives show top-dose activity change, negative = inhibition, hits mostly inhibitors | 390,000 tested, 4.4% active | AID 504339; note: potency is the fitted concentration of half-maximal effect; % is set by controls: 0 for no effect and ±100 for the full control effect; nearly all actives have a fitted effect of over 50% in size
HP1b chromo inh: inhibitors of HP1-beta chromodomain binding to methylated histone tails; P83916; AlphaScreen HP1-beta / biotin-H3K9me3 peptide binding; Potency, µM (highest dose often 114 µM), for the others: at the top dose activity change, negative = inhibition, usual class: inhibitors; 390,000 tested, 0.56% active; AID 540317; note: potency is the fitted concentration of half-maximal effect; nearly all actives have a fitted effect of over 70% in size
Target sequence (P83916 whole entry, looked up): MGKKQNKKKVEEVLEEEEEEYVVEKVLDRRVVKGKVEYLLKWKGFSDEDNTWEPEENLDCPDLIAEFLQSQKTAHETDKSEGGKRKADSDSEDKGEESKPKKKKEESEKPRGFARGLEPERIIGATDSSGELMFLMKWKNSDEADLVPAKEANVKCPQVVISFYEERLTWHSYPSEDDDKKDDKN
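AlphaScreen: HP1-beta (50 nM) preformed 30 min with biotin-H3(1-18)K9me3 peptide (50 nM) in PBS pH 7.4, 0.01% Tween-20. Compound added for 30 min at RT, then streptavidin donor/nickel chelate acceptor beads (10 ug/mL) for 30 min.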
PI5P4K alpha inh: inhibitors of human PI5P4K alpha. max response, %. P48426. PI5P4Kalpha enzyme, ADP-Glo luminescence, 60 min; stronger effect = lower value. 330,000 tested, 1.2% active; active = max response of -50% or lower; inconclusive = between -30% and -50%; inactive = -30% or higher; note: value at the top dose of about 77 µM; % is set by controls: 0 for no effect and ±100 for the full control effect
Target sequence (P48426 whole entry, looked up): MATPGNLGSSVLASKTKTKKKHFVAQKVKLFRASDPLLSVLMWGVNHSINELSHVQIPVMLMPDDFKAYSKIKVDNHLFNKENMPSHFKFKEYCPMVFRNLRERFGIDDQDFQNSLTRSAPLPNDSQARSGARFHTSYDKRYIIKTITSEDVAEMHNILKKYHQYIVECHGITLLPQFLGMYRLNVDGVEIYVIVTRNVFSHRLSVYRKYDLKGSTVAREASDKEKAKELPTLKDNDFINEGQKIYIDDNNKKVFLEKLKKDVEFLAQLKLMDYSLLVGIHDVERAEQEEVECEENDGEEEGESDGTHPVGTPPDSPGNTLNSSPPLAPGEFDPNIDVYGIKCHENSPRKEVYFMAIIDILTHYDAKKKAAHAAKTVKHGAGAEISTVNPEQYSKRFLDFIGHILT
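Controls without substrate or without enzyme flank wells where PI5P4Kalpha converts substrate using 5 microM ATP (final). Incubation lasts 60 minutes at room temperature; ADP formed is read by ADP-Glo luminescence.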
BAZ2B inh: inhibitors of human BAZ2B bromodomain; AlphaScreen BAZ2B-H3K14Ac peptide displacement; Potency, µM (titrated, usually from 114 µM), for inactives: at the highest dose activity change, negative = inhibition, most hits filed as inhibitors; 360,000 tested, 4.4% active; Q9UIF8; note: potency is the fitted concentration of half-maximal effect; % is set by controls: 0 for no effect and ±100 for the full control effect; nearly all actives have a fitted effect of over 60% in size
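AlphaScreen displacement: compounds (up to 110uM) incubated 30 min at room temperature with a preformed 50 nM BAZ2B/50 nM biotinylated H3K14Ac peptide complex in PBS pH 7.4 with Tween-20. Donor and acceptor beads at 10 ug/mL final added, 20 min light-protected before reading.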
KAT2A inh: inhibitors of human GCN5L2 histone acetyltransferase. 390,000 tested, 0.21% active. GCN5L2 HAT assay, ThioGlo1 CoA-SH fluorescence. Potency, µM (top dose mostly 58.9 µM), without a hit: top-dose activity change, negative = inhibition, most hits filed as inhibitors. Q92830; note: potency is the fitted concentration of half-maximal effect; % is set by controls: 0 for no effect and ±100 for the full control effect
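GCN5L2 (20nM final) in 50mM HEPES, 0.1mM EDTA pH 7.5, 0.01% Tween-20 was preincubated 15 min at room temperature with compound, then given ThioGlo1 (50uM), H3(1-25) peptide (75uM) and acetyl-CoA (70uM); CoA-thiol fluorescence (Ex340/Em540) was read at 0 and 20 min.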
The depositor's hits bear a star; ? = inconclusive; / = no result given; ! = a repeat was not active; [ ] = remark or other dose. Unless noted, calls come from the whole dose curve; as a rule, active = well fitted curve in the direction sought with a large enough effect; inconclusive = small, poorly fitted or top-dose-only effect, or another doubt; inactive = no such curve, though single readings can be large; an effect the other way counts as inactive or inconclusive.

SMILES | PLK1 PBD block | JMJD2A Tudor | HP1b chromo inh | PI5P4K alpha inh | BAZ2B inh | KAT2A inh
Cc1ccc(S(=O)(=O)Cc2ccc(C(=O)N3CCN(c4cc(C)ccc4C)CC3)o2)cc1 | ? | ? | 0% | / | 56µM* | -1%
Cc1ccc(C2C3=C(CCCC3=O)N=C3c4ccccc4C(=O)C32)cc1 (centres undefined) | -9% | -21% | ? | 2 | 28µM* | -1%
NS(=O)(=O)c1ccc(NS(=O)(=O)c2ccc(C3CNC(=O)C3)cc2)cc1 (centres undefined) | 30µM* | 50µM* | 8% | 7 | -2% | -8%
CCN1CCN(c2oc(-c3ccc(COc4ccccc4C)o3)nc2C#N)CC1 | / | 50µM* | ? | / | 11% | -20%
CC(C)[C@H](NC(=O)c1ccc([N+](=O)[O-])cc1Cl)C(=O)N1CCN(C/C=C/c2ccccc2)CC1 | -3% | ? | -23% | 6 | / | 3%
Cc1nn(Cc2ccccc2)c(C)c1NC(=O)CCCn1nc(C)c([N+](=O)[O-])c1C | -1% | -15% | 34% | 2 | -4% | 1%
COc1ccc(OC)c(C2=NS(=O)(=O)N(C)C(C(=O)Nc3cccc(C(C)=O)c3)=C2)c1 | 19µM* | 16µM* | -11% | -18 | ? | -6%
O=C(O)CSc1cc(NS(=O)(=O)c2ccc(Cl)cc2)c2ccccc2c1O | 1.3µM* | 25µM* | 20µM* | -55* | 50µM* | 55%
Cn1c(Cc2c[nH]c3ccccc23)n[nH]c1=S | -6% | 5µM* | -12% | -5 | 7% | 1%
OCC1(Cc2ccc(F)cc2)CCCN(CCCC(F)(F)F)C1 (centres undefined) | -20% | -2% | 30% | 6 | 13% | -14%
COc1ccc(-c2nn(-c3ccccc3)cc2CNC[C@H]2O[C@@H](n3ccc(=O)[nH]c3=O)[C@H](O)[C@@H]2O)cc1 | -10% | / | / | 2 | / | /
c1ccc(CC[C@@H]2CC[C@@H](CCc3ccccc3)N2)cc1 | 2% | -13% | 53% | -1 | 3% | ?
Cc1ccc(C)c(OCCn2c(C3CC(=O)N(Cc4ccc(F)cc4)C3)nc3ccccc32)c1 (centres undefined) | / | -27% | -7% | / | -12% | -1%
CC(=NNC(=S)SCc1ccccc1)c1ccccn1 | -9% | 20µM* | -15% | 14 | / | /
CCOc1cccc2sc(NC(=O)c3ccc(S(=O)(=O)N4CCCCC4)cc3)nc12 | / | -24% | 17%[57 µM] | / | 2% | ?
CC(C)C[C@@H](CNCC(=O)[C@H](Cc1c[nH]c2ccccc12)NC(=O)c1[nH]cnc1C(=O)N[C@@H](C)CN)NC(=O)c1nc[nH]c1C(=O)N[C@@H](CC(=O)O)C(=O)O | 27µM* | 20µM* | 22% | -62* | / | /
CC(C)CC1NC(=O)c2ccccc2-n2c1nc1ccccc1c2=O (centres undefined) | / | / | / | / | / | 0%
CC(c1ccccc1)n1c(S(=O)(=O)O)nc2ccccc21 (centres undefined) | -25% | -28% | 37% | -67* | 2% | -7%
CCC(=O)N1CCc2cc(S(=O)(=O)CCC(=O)Nc3ccc(F)c(F)c3)ccc21 | -29% | -23% | 22% | 2 | 56µM* | -1%
COc1cc(CNc2ccc(N3CCOCC3)cc2)cc(Br)c1OC | -14% | 40µM* | ? | -2 | 40µM* | -9%
O=C(Nc1cccc(-c2nn3c(=O)cc(N4CCNCC4)nc3s2)c1)C1CCNCC1 | / | -29% | / | / | / | /
Oc1c(Br)cc(C2N=C(c3ccccc3)NO2)cc1Br (centres undefined) | 12µM* | -19%[11.4 µM] | -26% | -56* | -33% | -4%
N=c1n(CCN2CCCCC2)c2ccccc2n1CC(=O)c1ccc(Cl)c(Cl)c1 | -10% | -28% | 1% | 16 | 32µM* | -7%
Cc1cccc(Nc2nc(N)c([N+](=O)[O-])c(N3CCC(C)CC3)n2)c1 | -2% | 32µM* | ? | -2 | ? | -8%
O=C(c1ccc(S(=O)(=O)N2CCC(c3nc4ccccc4[nH]3)CC2)cc1)N1CCOCC1 | -6% | 28µM* | -12% | / | ? | -6%
SMILES | PLK1 PBD block | JMJD2A Tudor | HP1b chromo inh | PI5P4K alpha inh | BAZ2B inh | KAT2A inh
CCOC(=O)c1cc(-c2ccc(F)cc2)n(CCC(=O)Nc2nc3ccc(OC)cc3s2)c1C | / | 56µM* | -25% | / | ? | -12%
Cc1ccccc1NC(=O)CN1CCCC1 | -4% | / | / | -12 | / | /
O=C(CSc1nnnn1C1CCCC1)Nc1cccc(NC(=O)c2ccco2)c1 | -4% | -24% | 12% | / | -7% | 1%
Brc1cccc(OCCCN2CCCCCC2)c1 | -8% | 22µM* | ? | 1 | 50µM* | -3%
Cc1cc(OCCCn2ccnc2)ccc1[N+](=O)[O-] | -9% | 6.3µM* | ? | 4 | 56µM* | 1%
CCCN(CCC)CCCNC(=O)c1cc2c(=O)n(C)c3ccccc3c2s1 | / | -11% | 62% | / | / | -6%
CCOc1ccccc1NC(=O)C(NCCN(C)C)c1ccccc1 (centres undefined) | 0% | 22µM* | -5% | -1 | 50µM* | -4%
O=C(CCCN1C(=O)/C(=C/c2cccs2)SC1=S)NNC(=O)c1ccncc1 | 6% | -11% | 32% | 4 | ? | -9%
CC(CCc1ccccc1)NC(=O)CN1CCN(Cc2ccccc2)C1=O (centres undefined) | -8% | -7% | 20% | / | 4% | 3%
COc1ccc(C2=NS(=O)(=O)N(C)C(C(=O)N(C)Cc3ccccc3)=C2)cc1OC | ? | 5µM*! | 38% | 1 | -2% | -11%
O=[N+]([O-])c1cccc2c(Cl)ccnc12 | -22% | 0% | 26% | 1 | -39% | -4%
Cc1ccc2nc(COc3ccccc3NC(=O)c3ccccc3F)cc(=O)n2c1 | / | 4% | 29%[57 µM] | / | 6% | -2%
O=C(NNc1ccccc1[N+](=O)[O-])Nc1cccc(Cl)c1 | 21µM* | ? | -20%[57 µM] | -1 | 89µM* | 0%
CCOCCc1nnc(NC(=O)C(=O)c2cc(C)n(-c3ccc(Cl)cc3)c2C)s1 | / | -13% | 41% | / | -38% | -19%
COc1cc(C(=O)O)nc2ccccc12 | 3% | 13µM* | -10% | -1 | 40µM* | 2%
CC(C)(C)NC(=O)CSc1ncnc2c1nnn2Cc1ccccc1Cl | 27µM* | 50µM* | -2% | 0 | -1% | -14%
O=C(N/N=C/c1cccn1-c1ccc([N+](=O)[O-])cc1)C(O)c1ccccc1 (centres undefined) | -8% | ? | -14% | / | ? | -17%
O=C1NC(=S)S/C1=C\c1cccc([N+](=O)[O-])c1 | -30% | -28% | 8% | -65* | / | /
O=C1Cc2cc(S(=O)(=O)N3CCN(c4ccc(Br)cc4)CC3)ccc2N1 | / | 141µM* | / | / | / | /
O=C(Nc1ccc(F)cc1F)c1ccc(-n2cccn2)nc1 | -2% | ? | 30% | -7 | -3% | -7%
O=C(NC(=S)Nc1ccc(CN2CCOCC2)cc1)c1ccc(-c2ccc(Br)cc2)o1 | -14% | -22% | 18% | 1 | -5% | -7%
O=[N+]([O-])c1ccc(O)c(/C=N/n2cnc3ccccc32)c1 | -6% | -21% | -3% | -15 | -1% | 34%
CC1=CC(C)(C)Nc2ccc(Cc3ccc4c(c3)C(C)=CC(C)(C)N4)cc21 | -7% | 18µM* | ? | -21 | 14µM* | -11%
COc1cccc(OC)c1OCCCCCCN1CCN(C)CC1 | -1% | -14% | 41% | 0 | 3% | -9%
Cc1ccc(S(=O)(=O)N(CC(=O)NCc2ccco2)C2CCCCC2)cc1 | -10% | -23% | 9% | / | -34% | 2%
